Assay outcomes (PubChem BioAssay)
KAT2A inh = GCN5L2 (KAT2A) acetyltransferase inhibition | Q92830 | GCN5L2 HAT assay, ThioGlo1 CoA-SH fluorescence | Potency, µM (doses to about 58.9 µM), inactives show top-dose activity change, negative = inhibition, usual class: inhibitors | 390,000 compounds, 0.21% hits | AID 504327; further: potency means the concentration at half of the fitted maximal effect
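GCN5L2 (20nM final) in 50mM HEPES, 0.1mM EDTA pH 7.5, 0.01% Tween-20 was preincubated 15 min at room temperature with compound, then given ThioGlo1 (50uM), H3(1-25) peptide (75uM) and acetyl-CoA (70uM); CoA-thiol fluorescence (Ex340/Em540) was read at 0 and 20 min.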
FEN1 inh = blocks human flap endonuclease 1; 390,000 compounds, 0.35% hits; P39748; Recombinant FEN1 flap cleavage, fluorescence, 15 min; Potency, µM (top dose mostly 114 µM), for the others: at the top dose activity change, negative = inhibition, actives largely listed as inhibitors; further: potency means the concentration at half of the fitted maximal effect; nearly all actives have a fitted effect of over 65% in size
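Steps: FEN1 (10 nM) dispensed; compound added by pin tool; 15 min at room temperature; substrate added to 50 nM final; reads at 0 min and 15 min; data normalized and fitted (four-parameter Hill).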
APE1 inh = APE1 (human) endonuclease inhibition; P27695; recombinant APE1, TAMRA/BHQ-2 abasic DNA cleavage fluorescence; Potency, µM (titrated, usually from 65.8 µM), for inactives: at the highest dose activity change, negative = inhibition, usual class: inhibitors; 350,000 compounds, 0.35% hits;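 further: potency means the concentration at half of the fitted maximal effect; plate controls were vehicle for no effect and reference inhibitor for full effect; nearly all actives have a fitted effect of over 55% in size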
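Compound pre-exposure to 0.75 nM APE1, 15 min at ambient temperature. Reaction initiated with 50 nM TAMRA/BHQ-2 THF substrate, read immediately in kinetic mode, 525 nm excitation, 598 nm emission.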
RECQ1 inh = inhibitors of human RECQ1 DNA helicase; RECQ1 DNA unwinding, red fluorescence kinetic read; Potency, µM (titrated, usually from 57.3 µM), without a hit: at the top dose activity, negative = inhibition, usual class: inhibitors; 240,000 compounds, 0.54% hits; AID 2549;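 further: potency means the concentration at half of the fitted maximal effect; plate controls were vehicle for no effect and no enzyme for full effect; nearly all actives have a fitted effect of over 30% in size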
Target sequence (P46063 whole entry, looked up): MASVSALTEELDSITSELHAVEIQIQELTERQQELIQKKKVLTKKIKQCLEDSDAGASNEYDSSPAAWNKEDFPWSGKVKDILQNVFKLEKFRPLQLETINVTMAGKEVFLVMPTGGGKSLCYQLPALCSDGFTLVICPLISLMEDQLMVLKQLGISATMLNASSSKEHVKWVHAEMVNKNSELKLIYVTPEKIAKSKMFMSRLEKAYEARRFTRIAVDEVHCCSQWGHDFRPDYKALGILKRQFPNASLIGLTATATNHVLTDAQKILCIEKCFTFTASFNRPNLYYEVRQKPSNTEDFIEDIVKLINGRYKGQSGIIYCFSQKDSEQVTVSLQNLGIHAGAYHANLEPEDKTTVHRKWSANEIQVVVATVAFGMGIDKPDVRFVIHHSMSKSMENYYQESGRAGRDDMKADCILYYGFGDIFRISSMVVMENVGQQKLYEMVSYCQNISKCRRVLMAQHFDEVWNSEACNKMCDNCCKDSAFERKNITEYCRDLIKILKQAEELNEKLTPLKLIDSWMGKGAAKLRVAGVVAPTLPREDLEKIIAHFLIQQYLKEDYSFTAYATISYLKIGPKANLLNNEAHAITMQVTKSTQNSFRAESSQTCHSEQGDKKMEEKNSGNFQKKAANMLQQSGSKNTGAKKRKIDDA
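50 nM RECQ1T1 preincubated 15 min with compound in Tris pH 8.0 buffer with MgCl2, DTT, Tween-20 and 2.5 ug/ml poly(dI-dC); started with 200 nM TAMRA/BHQ-2 forked duplex and 2 mM ATP. Unwinding read as fluorescence (525/598 nm), two reads 2 h apart.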
BLM helicase inh = blocks DNA unwinding by human BLM helicase | 350,000 compounds, 0.2% hits | recombinant BLM DNA unwinding, fluorescence dequenching | Potency, µM (series often up to 56.1 µM), for the others: at the highest dose activity change, negative = inhibition, most hits filed as inhibitors;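 further: potency means the concentration at half of the fitted maximal effect; plate controls were vehicle for no effect and no enzyme for full effect; nearly all actives have a fitted effect of over 35% in size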
PI5P4Ka inh = inhibitors of human PI5P4K alpha; 330,000 compounds, 1.2% hits; max response, %; P48426; PI5P4Kalpha enzyme, ADP-Glo luminescence, 60 min; stronger effect = lower value; active means max response of -50% or lower; inconclusive means between -30% and -50%; inactive means -30% or higher; further: value at the top dose of about 77 µM
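qHTS, 1536-well: enzyme/substrate mix, compound by pin tool, 5 microM ATP final; RT 60 min; ADP-Glo reagents 1 (45 min) then 2 (30 min); luminescence.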
The depositor's hits bear a star; i = inactive; ? = inconclusive; / = no result given; ! = not confirmed by another sample; [ ] = another dose, or the depositor's remark. A selection: hits, their analogues and other compounds. The true share with any hit is near 1.5%. Unless noted, the call rests on the fitted dose curve; in most records, active means well fitted curve in the direction sought with a large enough effect; inconclusive means small, poorly fitted or top-dose-only effect, or another doubt; inactive means no such curve, though single readings can be large; an effect the other way counts as inactive or inconclusive. Unless noted, on the % scale 0 is the no-effect control and ±100 the full control effect.

SMILES	KAT2A inh	FEN1 inh	APE1 inh	RECQ1 inh	BLM helicase inh	PI5P4Ka inh
CNC(=O)[C@]1(C(F)(F)F)C[C@H](CCC2CCCCC2)CCCO1	/	-5.7%	-4.3%	i	-6.8%	/
O=C(c1ccco1)N1CCN(C(=O)c2cc(-c3ccncc3)nc3ccc(Br)cc23)CC1	/	-1.6%	/	/	/	-9.3
CN(C)c1cc(N2CCOCC2)nc(C#N)n1	/	4.2%	/	/	/	/
O=C(CSc1nccn1Cc1ccccc1)Nc1ccc2c(c1)OCCO2	-5.6%	-11.0%	/	/	-0.8%	/
CCCC(=O)NC(=S)Nc1sc2c(c1C(N)=O)CCC2	-2.8%	-5.6%	-8.2%	-3.7%	-3.4%	?
O=C1C2=C(S[C@@H]3O[C@H](CO)[C@@H](O)[C@H](O)[C@H]3O2)C(=O)c2ccccc21	/	/	-6.4%	-4.6%	-26.6%	/
O=[N+]([O-])c1ccc(O)c(/C=N/n2cnc3ccccc32)c1	33.8%	13.8%	3.8%	-11.0%	3.3%	-14.8
O=C1c2ccccc2-c2nc3ccccc3cc21	-20.1%	-22.1%	-7.8%	/	-1.7%	-8.6
Cc1cccc2c(=O)[nH]c3c(-c4nc(-c5ccc(Cl)cc5)cs4)c(O)cn3c12	/	-6.0%	/	/	/	/
CCCCN1/C(=C/c2ccc3ccccc3[n+]2CC)Sc2ccccc21	-5.2%	39.8µM*	-5.5%	i	84.6%	-17.6
Cn1c(=O)[nH]c(Nc2ccc(F)cc2)c([N+](=O)[O-])c1=O	-5.0%	-6.9%	2.9%	-1.7%	3.6%	-60.3*
COc1ccc(CNc2ncnc3nc[nH]c23)cc1	/	5.2%	/	/	/	/
CC(=O)N1CCc2c(sc(NC(=O)c3ccc([N+](=O)[O-])o3)c2C(N)=O)C1	/	/	/	/	/	-64.6*
O=S(=O)(/N=C(/Sc1ccc(Cl)cc1)c1ccccc1)c1ccccc1	/	79.4µM*	/	/	/	/
Oc1nc(Nc2cccc(Cl)c2)sc1/C=C1\C=Nc2ccccc21	-6.5%	-20.4%	-1.1%	-20.5%	-13.5%	-61.6*
Cc1[nH]n(-c2ncc(-c3ccccc3)s2)c(=O)c1C(c1ccc(Br)cc1)C(C#N)C#N (stereo not drawn)	?	?	3.5%	0.3%	?	-69.7*
CC1=C(C(=O)OCc2ccccc2)C(c2ccc(Cl)cc2Cl)NC(=O)N1CCCC(=O)O (stereo not drawn)	-2.6%	10.2%	2.1%	3.6%	4.5%	-76.4*
CCOc1ccccc1-c1nnc2n1N=C(c1ccccc1OC)CS2	/	/	0.1%	-3.7%	1.0%	/
COc1ccccc1-c1nnc(SC(C(=O)c2c[nH]c3ccccc23)c2ccccc2)n1C (stereo not drawn)	-11.1%	-1.0%	-6.4%	-14.1%	-9.5%	-11.3
N#CC1=C(N)Oc2cc(O)c(Cl)cc2C1c1cccnc1 (stereo not drawn)	-0.6%	-3.2%	52.7%	/	-4.4%	-51.8*
COC(=O)CSC1=C(C#N)C(=O)NC(c2ccccc2)S1 (stereo not drawn)	35.5µM*	-0.2%	-1.5%	i	-0.2%	-55.7*
COc1cc2c(cc1O)CCN[C@@]21CS[C@H]2c3c(OC(C)=O)c(C)c4c(c3C(COC1=O)N1C2C2c3c(cc(C)c(OC)c3O)CC([C@@H]1O)N2C)OCO4 (stereo partly drawn)	-20.4%	/	/	/	10µM*	/
Cc1ccc(/C=C/c2nc3ccccc3s2)s1	-9.2%	-14.6%	-1.4%	i	-4.1%	23.4
Cc1ccc(-c2nn(-c3ccccc3)cc2C=C2SC(=S)N(CCS(=O)(=O)O)C2=O)cc1	/	/	/	/	/	-89.0*
Cc1ccc(S(=O)(=O)N2CCC(c3nc(-c4cccs4)nc4ccccc34)CC2)cc1	/	-16.3%	/	/	/	/
SMILES	KAT2A inh	FEN1 inh	APE1 inh	RECQ1 inh	BLM helicase inh	PI5P4Ka inh
Cc1cc(C)n2[nH]c(=O)c(N=Nc3ccccc3)c2n1	-6.6%	-15.6%	-6.0%	i	-4.3%	-2.5
O=C(C1=C(O)C(=O)N(c2nc3ccc(Cl)cc3s2)C1c1ccco1)c1ccco1 (stereo not drawn)	?	-35.6%	-13.0%	/	/	-74.0*
C#CCOCCOCCOCCNc1nc(N2CCN(C(=O)CCCCCCCCCCNC(=O)[C@H](CCCCN)n3cc(CCO)nn3)CC2)nc(N2CCN(C(=O)CCCCCCCCCCNC(=O)[C@H](CCCCN)n3cc(C[C@@H](C)CC)nn3)CC2)n1	-6.8%	28.2µM*	?	/	/	-61.6*
O=C(N/N=C\c1c[nH]c2ccccc12)c1ccc(O)cc1	9.7%	-10.4%	10.2%	/	0.3%	-73.5*
COc1ccc(C2/C=C\CN(C(=O)C3CCCCC3)C(C)C(=O)N2Cc2ccc(F)cc2)cc1 (stereo not drawn)	/	2.1%	-7.0%	i	-4.6%	/
Nc1nc(=S)c2ncn(C3OC(CO)C(O)C3O)c2[nH]1 (stereo not drawn)	?	89.1µM*	25.1µM*	?	?	-80.7*
O=C(NCc1cccnc1)[C@@H]1CC=C[C@@H]2CCN(C3CCCCC3)C(=O)[C@@H]21	/	4.0%	/	/	/	/
CC(C)(C)OC(=O)CN1C(=O)NC(Cc2c[nH]c3ccccc23)C1=O (stereo not drawn)	-3.4%	0.8%	4.1%	/	-1.7%	0.6
C#CCOCCOCCOCCNc1nc(N2CCN(C(=O)CCCCCCCCCCNC(=O)[C@H](CCCCN)n3cc(C)nn3)CC2)nc(N2CCN(C(=O)CCCCCCCCCCNC(=O)[C@H](CCCN=C(N)N)n3cc(C[C@@H](C)CC)nn3)CC2)n1	-6.8%	22.4µM*	-92.7%	/	/	-51.2*
Cc1cn(C2CC3OCC(NC(=O)C(NC(=O)OC(C)(C)C)C(C)OCc4ccccc4)C3O2)c(=O)[nH]c1=O (stereo not drawn)	/	-16.5%	-0.9%	12.1%	2.1%	/
COc1ccc(C(=O)C[n+]2cccc3cccc(O)c32)cc1	/	15.5%	/	/	/	/
O=C(O)COc1ccccc1C=NNC(=O)c1ccc(NS(=O)(=O)c2cccs2)cc1	-9.8%	-0.7%	9.8%	/	/	-57.4*
Cc1ccc(-c2nn(-c3ccccc3)cc2C2CC(c3cccs3)=NN2C(=O)CCCC(=O)O)cc1 (stereo not drawn)	-4.0%	50.1µM*	0.9%	-3.8%	-9.5%	/
Cc1ccc(N=C2NC(=O)CS2)cc1	1.5%	-4.0%	3.4%	-5.0%	1.4%	-0.6
O=C1N=C(N2C=CC(=C3C=CNC=C3)C=C2)/C(=C/N=NC(=O)c2ccccc2O)S1	-0.4%	?	-49.8%	/	-20.4%	-60.7*
Oc1c(Br)cc(C2N=C(c3ccccc3)NO2)cc1Br (stereo not drawn)	-4.4%	11.3%	3.2%	-5.4%	0.3%	-56.0*
CCC(=O)Nc1ccc(C(=O)CSc2nnc(-c3ccccc3F)n2C2CC2)cc1	-4.3%	4.8%	-0.6%	-9.4%	-3.9%	-50.8*
C(=C\c1ccc2ccccc2n1)/c1ccccc1	-16.2%	-5.3%	22.9%	-20.6%	-0.6%	-5.6
CN[C@H](C)CCC=C(C)C	-3.6%	-17.8%	/	/	0.5%	/
CC(C)(C)n1ncc2c(=O)n(Cc3ccc(Cl)c(OC(F)(F)F)c3)cnc21	/	-31.7%	-6.5%	/	/	/
COc1cc(NCc2ccc3nc(N)nc(N)c3c2C)cc(OC)c1OC	-18.4%	/	?	i	17.8µM*!	/
Cc1cc(C(=O)O)ccc1[C@H](N)C(=O)O	-2.4%	/	39.8µM*!	2.7%	-1.9%	/
